High-throughput results as filed in PubChem BioAssay.
Shown are actives, neighbours in structure and some others; about 4.8% of the full set was active somewhere.
ssDAF-12 act: S. stercoralis DAF-12 nuclear receptor activators, primary screen, cell-based, luminescence, HEK293, GRIP1 co-expression, lit1-tk-luc; AID 652126, 2013; HEK293 ssDAF-12/GRIP1 lit1-tk-luc reporter; % of 3 µM dafachronic acid response; Nuclear hormone receptor DAF-12 (Strongyloides stercoralis); activation, % at 6.8 µM; hit rate 1% among 370,000;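 active means activation above the mean over all tested compounds plus 3 SD, cut at about 0.9% in these data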;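 further: 0% = DMSO-only wells and 100% = 3 µM delta7-dafachronic acid wells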
hgDAF12 agonist: H. glycines DAF-12 receptor agonists, primary screen, cell-based, luminescence, HEK293, GAL4 fusion, UAS-luciferase | HEK293 GAL4-hgDAF12 UAS-luciferase reporter, agonist luminescence; normalized to butyrate control | activation, % at 6.8 µM | hit rate 1.8% among 370,000 | AID 687014, 2013;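 active means activation above a cutoff set at the mean of all screened compounds plus 3 SD, cut at about 10% in these data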;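 further: 0% = DMSO wells and 100% = sodium butyrate wells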
SMARCA2 act: SMARCA2 (BRM) function activators, primary screen, cell-based, luminescence, high throughput; MG213 cells, MMTV-luciferase reporter, dexamethasone, overnight; activation, % at 9.1 µM; hit rate 1% among 370,000; in the data active means activation above about 7.8%;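 further: 0% = vehicle wells and 100% = reference activator wells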
hcDAF12 agonist: H. contortus DAF-12 nuclear receptor activators, primary screen, cell-based, luminescence, HEK293, lit1-tk-luc reporter | HEK293 hcDAF-12 lit1-tk-luc reporter; 0% DMSO, 100% Δ7-dafachronic acid | activation, % at 6.8 µM | hit rate 1.4% among 370,000 | AID 652067, 2013;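 active means activation above the mean of all tested compounds plus 3 SD, cut at about 5.5% in these data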;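 further: 100% = response to 3 µM Δ7-dafachronic acid high control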
DAX1 inh-1: DAX1 (NR0B1) inhibitors on StAR promoter, primary screen, cell-based, luminescence, SF-1 (NR5A1), full-length DAX-1 | inhibition, % at 6.8 µM | hit rate 1.1% among 370,000 | HEK293T StAR-luciferase reporter, SF-1/DAX-1 repression relief;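 active means inhibition above the mean over all tested compounds plus 3 SD, cut at about 3.6% in these data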;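 further: 0% = DAX-1 cells with DMSO and 100% = cells lacking DAX-1 with DMSO; higher inhibition means more luminescence from relief of DAX-1 repression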
DAX1 inh-2: DAX1 (NR0B1) inhibitors, primary screen, cell-based, HEK293, Gal4-DAX1, luciferase luminescence | HEK293 Gal4-DAX1 luciferase reporter | inhibition, % at 6.75 µM | hit rate 0.99% among 340,000 | AID 504766, 2011;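 active means inhibition above the mean over all tested compounds plus 3 SD, cut at about 4.2% in these data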;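 further: 0% = DAX1-transfected cells with DMSO and 100% = empty-vector control cells with DMSO; inhibition shows as a rise in luminescence from relieved DAX1 repression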
Target sequence (P51843 207-470 limits assumed): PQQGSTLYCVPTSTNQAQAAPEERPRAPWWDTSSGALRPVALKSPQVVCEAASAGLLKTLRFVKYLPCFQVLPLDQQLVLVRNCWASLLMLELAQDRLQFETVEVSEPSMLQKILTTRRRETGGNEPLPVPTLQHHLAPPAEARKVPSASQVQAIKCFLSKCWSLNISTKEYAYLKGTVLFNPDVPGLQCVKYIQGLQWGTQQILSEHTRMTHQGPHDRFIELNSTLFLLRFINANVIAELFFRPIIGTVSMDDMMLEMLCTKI
* = called active by the depositor; . = not tested or not shown.

SMILES	ssDAF-12 act	hgDAF12 agonist	SMARCA2 act	hcDAF12 agonist	DAX1 inh-1	DAX1 inh-2
COc1ccc(OC)c(C(=O)Nc2ccc3[nH]ccc3c2)c1	0	12*	1	4	2	1
CC(C)NC(=S)Nc1ccc2[nH]c(=O)[nH]c2c1	-1	3	2	-2	0	4.5*
CCOC(=O)C1=CN(CC2CCCCC2)CCC1=O	-1	-2	-2	1	1	-1
Cn1c(NCCc2ccncc2)nc2cc(-c3cccc(Cl)c3)sc2c1=O	0	1	5	-1	1	.
COc1ccc2cc(C3(C)NC(=O)N(CC(=O)N4CCCCC4)C3=O)ccc2c1 (stereo not given)	-1	-2	-3	1	4.1*	-1
COc1ccc(C2C=C(C)Nc3ncnn32)cc1 (stereo not given)	-1	3	2	0	2	4.6*
NC(=O)c1ccc2nc(-c3ccccc3)c(-c3ccccc3)nc2c1	-1	-1	1	1	0	0
Cc1cccc(NC(=O)c2cc3ccccc3oc2=O)c1	0	11*	4	4	1	4.3*
Cc1cc(N2CCC(C(=O)NC3CC3)CC2)nc(-c2ccccc2)n1	-1	0	-2	0	0	-2
O=C(NCCc1c[nH]c2ccccc12)/C(=C\c1cccnc1)NC(=O)c1ccco1	0	-2	-1	0	0	0
COc1ccc(/C(O)=C2/C(=O)C(=O)N(c3ccccn3)C2c2ccc(C(C)C)cc2)cc1 (stereo not given)	1	13*	2	4	2	1
COc1ccc(Nc2oc(-c3ccc(Cl)cc3)nc2C#N)cc1	0	11*	6	3	0	1
O=C(CSc1ncccn1)Nc1cccc2ccccc12	-1	3	-2	6.2*	0	0
O=C(NC1CCCCC1)c1cc(Cl)nc2ccccc12	-1	1	-5	2	0	1
COC(=O)c1ccc(CNC(=O)COC(=O)CNS(=O)(=O)c2ccc(C)cc2)cc1	-1	2	0	-2	0	1
CC(=O)Nc1ccc(C(=O)N/N=C/c2cccnc2)cc1	-1	-1	-4	-1	0	-1
Cc1cc(N2CCOCC2)ccc1/C=C\[N+](=O)[O-]	16*	4	1	1	0	-1
Cc1cc(C)cc(NC(=O)CSc2nnc(CN3CCOCC3)n2C)c1	-1	3	-2	-2	-1	4.4*
Cc1ccc(CNC(=O)CSc2ccsc2[N+](=O)[O-])cc1	-1	11*	4	6.5*	1	1
COc1cccc(C(=O)N(c2ccc(C)cc2)C2C=CS(=O)(=O)C2)c1 (stereo not given)	-1	-1	7.9*	-1	-1	0
COc1ccc2oc(C(=O)N3CCN(C(c4ccccc4)c4ccccc4)CC3)c(C)c2c1	-1	-1	-1	0	-1	-2
CCCN1C2CCCC1CC(NC(=O)c1ccccc1OCC)C2 (stereo not given)	0.9*	3	6	5	2	1
Oc1[nH]c2ccccc2c1N=Nc1ccccn1	1	9	-1	3	2	2
O=C(NNC(=O)c1c(O)c2ccccc2[nH]c1=O)c1ccccc1Br	0.9*	1	3	2	0	0
CC(=O)Nc1sc(N/N=C\c2ccc(O)cc2)nc1-c1cccs1	1	7	5	2	1	1
CCCCC(C(=O)O)C(C)CC(=O)Nc1nncs1 (stereo not given)	-1	5	4	1	0	4.7*
CCCCn1c(N)c(N(CC)C(=O)COc2ccc(C#N)cc2)c(=O)[nH]c1=O	1.3*	-1	-1	0	0	1
O=C(NNC(=O)c1n[nH]c2ccccc12)c1ccccc1	-1	5	-2	-1	0	0
CC(C)(C)NC(=O)c1cc(-c2ccc3c(c2)OCO3)nc2ccccc12	0	4	-1	5.9*	-1	0
